Data: the antibiotic and cytotoxicity screens of Wong et al. (2023)
In all, about 39,000 compounds went through this assay and about 3,300 (8.5%) were called active. Only a selection was taken, and actives are over-represented in it overall.

The compounds below were run on HepG2 (assay: cytotoxicity call (relative viability < 0.9)). Conditions: 10 µM.

Row | Compound | cytotoxicity call
1 | S=C1NCNCN1 | inactive
2 | COc1ccc(CN(C)C[C@@H]2OCCCC[C@@H](C)Oc3ccc(NC(=O)NC4CCCCC4)cc3C(=O)N([C@H](C)CO)C[C@@H]2C)cc1 | inactive
3 | C[C@H]1CCCCO[C@H](CN(C)C(=O)c2ccncc2)[C@@H](C)CN([C@@H](C)CO)C(=O)c2cc(NS(=O)(=O)c3ccc(Cl)cc3)ccc2O1 | inactive
4 | CC(C)=CCC1=C(O)C(=O)c2ccccc2C1=O | inactive
5 | C[C@@H]1CCCCO[C@@H](CN(C)C(=O)Nc2cccc3ccccc23)[C@H](C)CN([C@H](C)CO)C(=O)c2cc(NS(=O)(=O)c3cccs3)ccc2O1 | inactive
6 | COC(=O)[C@@H](C)N(C#N)c1nc(C)cc(C)n1 | inactive
7 | Cc1ccccc1OC[C@@H](O)CO | inactive
8 | COc1cc2c(cc1OC)CN(C(=O)[C@@H]1[C@H]3C(=O)O[C@H](c4ccccc4)[C@H](c4ccccc4)N3[C@H](c3ccc(OCCO)cc3)[C@@]13C(=O)Nc1ccc(C#CC4(O)CCCCCC4)cc13)CC2 | active
9 | CO[C@H]1CN(C)C(=O)c2cc(NC(=O)Nc3cccc(Cl)c3)ccc2OC[C@@H](C)N(C(=O)Nc2c(C)noc2C)C[C@@H]1C | inactive
10 | COC1=CC(=O)CC(C)C12Oc1c(Cl)c(OC)cc(OC)c1C2=O (stereo not given) | active
11 | CC(C)n1c(=S)[nH]c2ccccc21 | active
12 | C[C@@H]1CCCCO[C@@H](CN(C)C)[C@H](C)CN([C@H](C)CO)C(=O)c2cc(NC(=O)Nc3cccc4ccccc34)ccc2O1 | inactive
13 | C[C@H](CO)N1C[C@H](C)[C@@H](CN(C)S(=O)(=O)c2ccccc2)Oc2c(NC(=O)C3CC3)cccc2C1=O | inactive
14 | CN1C=C(C(=O)OCCS(C)(=O)=O)C(C(=O)OCCS(C)(=O)=O)=CC(CCCO)=C[C@@H]1C1CC1 | inactive
15 | COc1ccccc1C(=O)Nc1ccc2c(c1)C(=O)N(C)[C@H]1CC[C@@H](CC(=O)NCCc3ccncc3)O[C@@H]1CO2 | inactive
16 | COc1ccc(S(=O)(=O)Nc2ccc3c(c2)C(=O)N([C@@H](C)CO)C[C@@H](C)[C@H](CN(C)S(=O)(=O)c2cn(C)cn2)OCCCC[C@@H](C)O3)cc1 | inactive
17 | NC[C@H]1CCCN(C(=O)Nc2ccc(Oc3ccccc3)cc2)C1 | inactive
18 | COCCOC(=O)N1C(=O)[C@@]2(c3cc(C#CCC(C(=O)OC)C(=O)OC)ccc31)[C@H](c1ccc(OCCO)cc1)N1[C@H](c3ccccc3)[C@H](c3ccccc3)OC(=O)[C@H]1[C@@H]2C(=O)N1CCCCCCC1 | inactive
19 | C[C@@H]1CN([C@H](C)CO)C(=O)c2cccc(NC(=O)Nc3ccc(C(F)(F)F)cc3)c2O[C@@H]1CN(C)C(=O)Nc1cccc2ccccc12 | inactive
20 | C[C@H]1CN([C@@H](C)CO)C(=O)c2ccccc2-c2ccccc2CO[C@H]1CN(C)C(=O)Nc1ccc(F)cc1 | inactive
21 | Cc1ccc(S(=O)(=O)N(C)C[C@H]2Oc3c(NS(C)(=O)=O)cccc3C(=O)N([C@@H](C)CO)C[C@@H]2C)cc1 | inactive
22 | Cc1noc(C)c1NC(=O)N(C)C[C@@H]1Oc2c(NC(=O)C3CC3)cccc2C(=O)N([C@H](C)CO)C[C@@H]1C | inactive
23 | Cc1noc(C)c1S(=O)(=O)N(C)C[C@H]1Oc2c(NC(=O)c3cnccn3)cccc2C(=O)N([C@H](C)CO)C[C@H]1C | inactive

Row | Compound | cytotoxicity call
24 | C[C@H](CO)N1C[C@H](C)[C@H](CN(C)CC2CCCCC2)OCCCC[C@H](C)Oc2ccc(NC(=O)Nc3ccccc3)cc2C1=O | active
25 | NCC(=O)NCC(=O)O | inactive
26 | O=C(C[C@H]1CC[C@H](NC(=O)c2cccnc2)[C@H](CO)O1)NCCN1CCCCC1 | inactive
27 | C[C@H](CO)N1C[C@H](C)[C@@H](CN(C)C(=O)Nc2ccc(C(F)(F)F)cc2)Oc2ccc(NC(=O)Nc3ccc(C(F)(F)F)cc3)cc2C1=O | active
28 | O=C(C[C@H]1CC[C@@H]2[C@H](COC[C@H](O)CN2S(=O)(=O)c2ccccc2)O1)N1CCc2ccccc2C1 | inactive
29 | O=C(C[C@@H]1C[C@@H]2c3cc(NC(=O)C4CCOCC4)ccc3O[C@@H]2[C@H](CO)O1)NCc1ccc2c(c1)OCO2 | inactive
30 | COc1ccc(NC(=O)Nc2ccc3c(c2)C(=O)N([C@H](C)CO)C[C@H](C)[C@H](CN(C)S(=O)(=O)c2ccc(C)cc2)OCCCC[C@@H](C)O3)cc1 | inactive
31 | COC(=O)c1c2oc(c1C(=O)OC)C(=O)N[C@@H](Cc1ccccc1)Cn1cc(nn1)[C@H](Cc1ccccc1)NC(=O)N[C@@H](CO)CC2 | inactive
32 | C[C@@H]1CCCCO[C@H](CN(C)S(=O)(=O)c2cccs2)[C@@H](C)CN([C@H](C)CO)C(=O)c2cc(NC(=O)Nc3cccc4ccccc34)ccc2O1 | inactive
33 | COc1ccccc1CNC(=O)C[C@H]1C[C@H]2c3cc(NC(=O)c4ccc5c(c4)OCO5)ccc3O[C@H]2[C@@H](CO)O1 | inactive
34 | C=CC(=O)Nc1cccc([C@@H](CCc2ccc(OC)c(OC)c2)OC(=O)[C@@H]2CCCCN2C(=O)C(=O)C(C)(C)CC)c1 | inactive
35 | C[C@H](CO)N1C[C@H](C)[C@H](CN(C)Cc2ccc3c(c2)OCO3)OCCCC[C@H](C)Oc2ccc(NC(=O)c3ccccc3)cc2C1=O | inactive
36 | Cc1cccc(S(=O)(=O)N2C[C@H](O)COC[C@@H]3O[C@H](CC(=O)NCCCN4CCOCC4)CC[C@H]32)c1 | inactive
37 | C[C@@H]1CN([C@H](C)CO)C(=O)c2cc(NC(=O)Nc3ccc(C(F)(F)F)cc3)ccc2O[C@@H]1CN(C)Cc1ccccc1 | active
38 | C[C@@H]1CN([C@H](C)CO)S(=O)(=O)c2ccc(C#C[C@@H](C)O)cc2O[C@H]1CN(C)C(=O)c1ccncc1 | inactive
39 | CCS(=O)(=O)N[C@@H]1C=C[C@H](CC(=O)NCc2ccccn2)O[C@@H]1CO | inactive
40 | CCCNC(=O)N1C[C@H](O)COC[C@H]2O[C@H](CC(=O)NCCCN3CCOCC3)CC[C@@H]21 | active
41 | C[C@H]1CN([C@@H](C)CO)C(=O)c2cccc(NC(=O)Nc3ccc(C(F)(F)F)cc3)c2O[C@H]1CN(C)Cc1ccc2c(c1)OCO2 | inactive
42 | C[C@H](CO)N1C[C@H](C)[C@H](CN(C)S(=O)(=O)c2cccs2)Oc2ncc(C#Cc3ccccc3)cc2C1=O | inactive
43 | C[C@@H]1CN([C@H](C)CO)C(=O)c2cc(NC(=O)Nc3ccc(C(F)(F)F)cc3)ccc2O[C@@H](C)CCCCO[C@@H]1CN(C)CC1CCCCC1 | active
44 | CNC[C@@H]1Oc2cc(C#CC(C)(C)O)ccc2S(=O)(=O)N([C@@H](C)CO)C[C@@H]1C | inactive
45 | C[C@H]1CN([C@@H](C)CO)C(=O)c2cc(NC(=O)Nc3ccc4c(c3)OCO4)ccc2O[C@H]1CN(C)S(C)(=O)=O | inactive
